Among the data in publication PMC7819943, “Rice protein-binding microarrays: a tool to detect cis-acting elements near promoter regions in rice” are binding signal values, retold here.

Whole data set: some 39,000 sequences, median “fluorescence intensity (a.u.)” near 4,300, cut for the highest 2% near 39,000. The entries come from a sample that favours the highest values as a whole.

The target of the assay is T1, OsSMF1 (Oryza sativa, UniProt Q6ZLB0 1-436).
T1 sequence: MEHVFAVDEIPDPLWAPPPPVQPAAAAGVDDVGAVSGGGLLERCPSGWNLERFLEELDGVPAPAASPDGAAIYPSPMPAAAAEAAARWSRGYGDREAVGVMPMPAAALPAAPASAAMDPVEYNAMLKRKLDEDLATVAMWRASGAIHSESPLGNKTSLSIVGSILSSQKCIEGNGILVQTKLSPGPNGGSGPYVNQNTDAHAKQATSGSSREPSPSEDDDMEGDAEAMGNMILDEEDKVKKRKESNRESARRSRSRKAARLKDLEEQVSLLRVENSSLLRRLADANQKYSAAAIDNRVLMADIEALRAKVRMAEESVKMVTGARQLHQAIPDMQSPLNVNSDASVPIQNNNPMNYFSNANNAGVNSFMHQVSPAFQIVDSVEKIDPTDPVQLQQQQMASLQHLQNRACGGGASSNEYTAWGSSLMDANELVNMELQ
Briefly: protein-binding microarray (RPBM); PBS, 2% BSA, 51.3 ng/ul salmon testes DNA, 50 uM zinc acetate, 200 nM TF, 25 C, 1 h; high values mean tight binding. Particulars: protein: recombinant; tags: N-terminal polyhistidine and DsRed monomer fusion (pET32a); chain copies: 2; label: CyDye5-dUTP incorporated in the synthesized complementary strand; 3' TTTTT single-stranded linker to array surface; dsDNA, one strand shown. A digest of the protocol: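 Ni–NTA purification followed expression in E. coli BL21-CodonPlus of transcription factors fused N-terminally to a polyhistidine tag and DsRed. At 200 nM in PBS with 2% BSA, salmon testes DNA and 50 µM zinc acetate, the protein was incubated for 1 h at 25 °C with a custom Agilent array that had been primer-extended with Cy5-dUTP and blocked with 2% BSA. After washing, the array was read on an Axon 4000B scanner. The binding signal is per-feature fluorescence intensity in arbitrary units.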
Consider “ATCTAATTGCCACATAAGCACTACGTCAATAACACGTTAGCGGAGTCACCTAGTGCAG”, for which the binding signal is 10100 fluorescence intensity (a.u.).

As for “ACAGGTAGCTCCATATCTTGTTCATATTGACATACACAATCGGAGTCACCTAGTGCAG”, the binding signal is 31500 fluorescence intensity (a.u.). In the case of “CTCTCACCATGCAAGATTTCCTTAGATTTGAGTTGAGTCACGGAGTCACCTAGTGCAG”, the binding signal is 3150 fluorescence intensity (a.u.). For the sequence “TTTTCTATCACATCGTTTTAATTTCAATCAAACTTCCAATCGGAGTCACCTAGTGCAG”, the binding signal was 45300 fluorescence intensity (a.u.).

For “CCTCCTGTCAGACTGTCGTCAGTGTCACACTGTCACTGTCCGGAGTCACCTAGTGCAG”, the binding signal was 6520 fluorescence intensity (a.u.). Consider “ATTATGTAATGCCTGTTGATGTCAGACCACTCCAAATGCTCGGAGTCACCTAGTGCAG”, for which the binding signal is 3480 fluorescence intensity (a.u.).

With “TGCTTAGCCGTGCGGCCCGTGCGGCGTCAATGGCGTGGCGCGGAGTCACCTAGTGCAG”, the binding signal was 4440 fluorescence intensity (a.u.). For the sequence “CCCGCCGCGCCGCGTCCCGGCCACCGCGCCGCCCGCCGCGCGGAGTCACCTAGTGCAG”, the binding signal was 4250 fluorescence intensity (a.u.).

On to “GATTAATTGATTTATTTCTTTCTGCTTTACCCGGTCGCCACGGAGTCACCTAGTGCAG”, for which the binding signal is 19200 fluorescence intensity (a.u.). The figure for “CTCCTACATGCACTCCCCTCTACAAAACCACAACCAGCATCGGAGTCACCTAGTGCAG” is 3600 fluorescence intensity (a.u.); for “CACCGCGACGCACATACCCACCCGCCGGCCACGCACGAGACGGAGTCACCTAGTGCAG” it is 4460 fluorescence intensity (a.u.). For “GGCAGCTTGGTGCGGGAGAGAGGCGGCGGCGAAGGGGAGACGGAGTCACCTAGTGCAG” the value was 41900 fluorescence intensity (a.u.); for “AATCCATAATTAGAGAATGTTTACTGTAGCATCACATAGGCGGAGTCACCTAGTGCAG”, 3290 fluorescence intensity (a.u.).

As for “GCCTAACCCTAACCCTAGCCGCCACCGCTCAACCGCCTCCCGGAGTCACCTAGTGCAG”, the binding signal is 65100 fluorescence intensity (a.u.). As to “GCCACGTAGGTGCCATGTGGCACCACGTCAGCAAAATTGCCGGAGTCACCTAGTGCAG”, the binding signal is 49100 fluorescence intensity (a.u.).

With “TCGGCGGTCGTGGAGGTGGTGGCAGGCGGTCGTGGCGGAGCGGAGTCACCTAGTGCAG”, the binding signal is 3990 fluorescence intensity (a.u.).

Take “TAAGGAGGGTGTTGGGAGGGTGGGAGCTTTGCTTGGGGTGCGGAGTCACCTAGTGCAG”: the binding signal was 3950 fluorescence intensity (a.u.). As to “GGCGAAGAATGCAGACATGACACGGACCCATCGACGCGGGCGGAGTCACCTAGTGCAG”, the binding signal was 3340 fluorescence intensity (a.u.).

For “TCGCCGCCGCGGCCGCCTCCACCTCATCATCTCCCACCTCCGGAGTCACCTAGTGCAG”, the binding signal is 7900 fluorescence intensity (a.u.). In the case of “CGACGAGAAGGACACCTCCTCGGAAAAGGGAGGGCGTCGGCGGAGTCACCTAGTGCAG”, the binding signal is 44600 fluorescence intensity (a.u.). In the case of “TTCTATTTTCGCATGTGGCATTTGTGGCTGCTTGCTAGACCGGAGTCACCTAGTGCAG”, the binding signal was 3690 fluorescence intensity (a.u.). With “AACCCTAAGACTAGAGGCGGGCTGGAGCGTGGAGGCGGGACGGAGTCACCTAGTGCAG”, the binding signal was 3240 fluorescence intensity (a.u.).

Turning to “TTTTCGCTGAGGTGGCAGGTTAACTTGTCTGCTTTCGGCCCGGAGTCACCTAGTGCAG”, the binding signal was 39300 fluorescence intensity (a.u.). For the sequence “AGCGGCAGTAGCAAGGGAGCTAGGCCCCGAAGGAAAACCGCGGAGTCACCTAGTGCAG”, the binding signal was 46000 fluorescence intensity (a.u.).

For the sequence “CGCAGTTGCTTCTGCAAAAGAGATTGATGACAAGGATCACCGGAGTCACCTAGTGCAG”, the binding signal is 3530 fluorescence intensity (a.u.). With “TGGAGGAGGAGGAGGGGAGACCACCGGAGGTAGGCGAATCCGGAGTCACCTAGTGCAG”, the binding signal is 3140 fluorescence intensity (a.u.).

“TTCATCCTATCACATCAAATATTTGGATACATACATGGAGCGGAGTCACCTAGTGCAG”: the binding signal was 45500 fluorescence intensity (a.u.).

As for “TCCATTTTGGACCGCTGACGAGGACGATAGGAGCGTGAGTCGGAGTCACCTAGTGCAG”, the binding signal is 4710 fluorescence intensity (a.u.). Consider “GATATCATGTAGGAGTAGTAGTTGTTATGTGTGTGGGCTACGGAGTCACCTAGTGCAG”, for which the binding signal is 13000 fluorescence intensity (a.u.). For “TTTGCCATTAGCGTACTCACCTAATCTAATCATCGGATTACGGAGTCACCTAGTGCAG” the value was 48900 fluorescence intensity (a.u.). For “TATACAAGTCAGCTGCTGCTCGATCTTGTCATGAGAGCCCCGGAGTCACCTAGTGCAG”, the binding signal is 5140 fluorescence intensity (a.u.). With “TGGTGTGTAATTTGTGCAAATTCTAAGCAAATGCAAATTGCGGAGTCACCTAGTGCAG”, the binding signal was 17200 fluorescence intensity (a.u.). As for “GCTGCTGCACCACGTCCTTCCTCTTCCTCGCCCCACCACCCGGAGTCACCTAGTGCAG”, the binding signal was 6380 fluorescence intensity (a.u.).

Regarding “AGTTCATTATCATCATGTAATGAATCATCATGAATCCAAACGGAGTCACCTAGTGCAG”, the binding signal was 3280 fluorescence intensity (a.u.). The figure for “TTGTTAACTGCTGATGTGTGACCTGACTGTTAAAAGCTGCCGGAGTCACCTAGTGCAG” is 9170 fluorescence intensity (a.u.); for “ATAAATACCGCGATAACCTCCTTAAATTCAAATAAATTTACGGAGTCACCTAGTGCAG” it is 54800 fluorescence intensity (a.u.); for “TGAGGGCCGCCACGTCCTCATGGCCTCCGCCCCATCGGAGCGGAGTCACCTAGTGCAG” it is 7660 fluorescence intensity (a.u.). As for “TTATAACACAAAACACATATGAAGCGCACTCTACCACGCACGGAGTCACCTAGTGCAG”, the binding signal is 32200 fluorescence intensity (a.u.). “AAGTAGCCCGGATCTCCCAGCTTCCCTCGAGCTGACCTCACGGAGTCACCTAGTGCAG”: the binding signal was 3960 fluorescence intensity (a.u.). Take “GGTGTGGCGTGAGCGTGACACGGTGTCAACTGTCAAGTGTCGGAGTCACCTAGTGCAG”: the binding signal was 3400 fluorescence intensity (a.u.).

For “CCAGGTCAACATTGCCACGTGTGCGGCCACGTCAGCGAAACGGAGTCACCTAGTGCAG”, the binding signal is 33400 fluorescence intensity (a.u.).

As for “CATCCATCCGGTCAAAGCAGCCGGCCACGTGGCGTGTCCCCGGAGTCACCTAGTGCAG”, the binding signal is 28100 fluorescence intensity (a.u.).
